Out of some 65,000 compounds screened, about 2,100 (3.2%) showed an effect of 50% or more. The median lay at about -52%. Only a selection was taken, and strong results are over-represented in it overall.

This assay concerns Plasmodium falciparum. Briefly: Screen against P. falciparum Asexual Blood Stage (ABS), at 5uM. The settings on record: tested at 5 uM. Type of assay: functional, Dd2.
With `NC1(c2nc(C(F)(F)F)cc(=O)[nH]2)CCCC1`, the INHIBITION is recorded as -131%.

Turning to `Cc1cccnc1CC(C)NC1Cc2ccccc2C1` (stereo unspecified), the INHIBITION is 89.2%. For the compound `O=C(Nc1cccnc1)[C@H]1CN(C2CCCC2)C[C@H]2OCC[C@@H]12`, the INHIBITION turned out to be -39.7%.

In the case of `O=C(C1CCC1)N1CC[C@]2(O)CCN(Cc3ncccn3)C[C@@H]2C1`, the INHIBITION is -55.6%. On to `Cc1cc(CNC(C)Cn2cncn2)ccc1Br` (stereo unspecified), for which the INHIBITION is given as -29.8%. With `Cc1ccc(-c2ccnc3cc(CC(=O)N4CCN(C)CC4)nn23)cc1`, the INHIBITION is given as -116%.

Turning to `CNC(=O)[C@H]1C[C@@H]2CN(Cc3cccnc3OC)C[C@@H]2N1C(C)=O`, the INHIBITION was 38.2%. Under `Cc1ccc(CN2Cc3nnn(C)c3C(COCCN(C)C)C2)s1` (stereo unspecified) stands 73.9%. Turning to `CN[C@@H]1CCC[C@@H](Oc2ccccc2Oc2ccc(C)cc2)[C@@H]1O`, the INHIBITION is recorded as 90.3%. As for `Cc1nnc([C@H]2C[C@@H]3CCN(Cc4cc(C)on4)C[C@H]3O2)[nH]1`, the INHIBITION was -33.8%. Regarding `Cc1cnn(CC(C)NCc2ccc(C#N)cc2)c1` (stereo unspecified), the INHIBITION is -64.7%. Under `O=C1CSC(c2ccc3c(c2)OCO3)c2cn[nH]c2N1` (stereo unspecified) stands -10.6%. Under `CC(C)(C)n1cc(C2=CCN(CCN3CCCCCC3)CC2)cn1` stands 71.5%; under `CCc1nc(CNC(C)Cn2cccn2)cs1` (stereo unspecified), -78.5%. For the compound `CC(C)N(C)Cc1cncc2c1CCN(Cc1cccs1)C2`, the INHIBITION is reported as 1.43%.

Turning to `Cc1cnn(CC(C)NCCc2cccs2)c1` (stereo unspecified), the INHIBITION is -30.1%.

With `Cc1occc1C(=O)N1CCN2C[C@H](Oc3cccnc3)C[C@H]2C1`, the INHIBITION amounted to -23.4%.

Consider `CCC(O)CN1CCN(C(=O)Cc2ccccc2Cl)CC1` (stereo unspecified), for which the INHIBITION is recorded as -113%. Under `COCCN1CCO[C@H]2CN(Cc3cccc(C)n3)C[C@H]21` stands -18.3%. For `CCOC(=O)CN1C[C@@H]2OCCN(c3ncc(F)cn3)[C@@H]2C1`, the INHIBITION was found to be -17.5%. On to `O=C(C1CC1)N1CCOC2(CCNCC2)C1`, for which the INHIBITION was -22.2%. Take `COc1ccc(C(=O)C2CCCN(Cc3cccc(F)c3)C2)c(OC)c1` (stereo unspecified): the INHIBITION was 23.9%. Consider `Cc1cccc(CN2CC[C@H]3[C@H]2CCN3C(=O)c2cnn(C)c2)n1`, for which the INHIBITION is on record as -5.92%. Regarding `O=C(Nc1ccc(Cn2cccn2)cc1)N1CCC2(CC1)OCCO2`, the INHIBITION is recorded as -153%. On to `O=S(=O)(c1ccccc1)N1C[C@@H]2CCN[C@@H]2C1`, for which the INHIBITION worked out at 24.4%. To `Cc1nc(CN2C[C@@H]3CN(C(=O)c4ccncc4)C[C@@H]3C2)cs1` belongs -67.5%; to `COCCn1cncc1Cn1ncc2ccccc2c1=O`, -74.4%.

On to `COCC1CC2(CCN(Cc3cccc(C#N)c3)CC2)CN1C(C)C` (stereo unspecified), for which the INHIBITION was 73.2%. For `Cc1ccccc1CC(=O)N1C[C@@H](O)[C@H](N2CCC(F)(F)CC2)C1`, the INHIBITION was -76.9%. In the case of `CCN1CCN(S(=O)(=O)c2cc(Cl)c(Cl)cc2C)CC1`, the INHIBITION is recorded as 70.9%. `COCC1CC2(CCN(Cc3ccncc3)CC2)CN1C(C)C` (stereo unspecified): the INHIBITION is -68%. Regarding `Cc1nc(CN2CCO[C@H]3[C@@H](Oc4ccccn4)CC[C@@H]32)cs1`, the INHIBITION is listed as -47%. On to `CCOCC(O)CN1CCN(C(=O)Cc2cccc(Cl)c2)CC1` (stereo unspecified), for which the INHIBITION is listed as -87.1%.

Consider `O=C(CN1CCCC(c2ccn[nH]2)C1)Nc1nc2c(s1)CCC2` (stereo unspecified), for which the INHIBITION amounted to 89.2%.

For the compound `O=C(C[C@@H]1COC[C@H]2CN(Cc3ccncc3)C[C@@H]12)N1CCCC1`, the INHIBITION is on record as -88%.

With `COCCn1cc(C(=O)NCCS(N)(=O)=O)c2ccccc21`, the INHIBITION was -110%. For the compound `Cc1cc(N2CCCN3CCC[C@H]3C2)n2nc(C)c(C)c2n1`, the INHIBITION is given as 9.89%.

Regarding `CC(Cn1cccn1)NCC(=O)NCCc1cccs1` (stereo unspecified), the INHIBITION was found to be -8.14%. Consider `Cc1cccc(CN2C[C@@H]3OCCN(C)[C@@H]3C2)n1`, for which the INHIBITION was -14.4%. Turning to `N#Cc1ccc(C(=O)NS(=O)(=O)c2ccc(C#N)c(Cl)c2)cc1`, the INHIBITION is reported as -1%. `O=C1CC[C@H]2[C@H](CCN2Cc2ccccn2)N1CC1CCOCC1`: the INHIBITION is given as -82.3%. Turning to `CCn1cc(CN2CCCC(COc3ccccc3F)C2)cn1` (stereo unspecified), the INHIBITION is recorded as 72.7%. For the compound `Cc1ccc(C2(CN(C)Cc3sccc3C)CCNCC2)nc1`, the INHIBITION was found to be 77.4%. Take `Cc1csc(CN2C[C@@H]3CN(C)CCO[C@@H]3C2)n1`: the INHIBITION is reported as -19.5%. `Fc1cnc(N2CCCC3(CCN(Cc4ccco4)C3)C2)nc1` (stereo unspecified): the INHIBITION is 78.2%. As to `COc1ncccc1CN1CCC2(CC1)COCCN2C`, the INHIBITION was -36%. Regarding `COCCN1CCC2(COCc3cnc(-c4ccccc4)nc32)C1` (stereo unspecified), the INHIBITION is given as 31.2%. To `CCc1ccc(CN2C[C@H](OC)[C@H]3COC[C@H]32)o1` belongs -53%; to `CN1CCC(N(C)c2ccccc2CNCc2ccco2)CC1`, 85.9%. Under `CCC(=O)NCC(=O)NCC(C)(C)c1cccc(Br)c1` stands 87.2%. Under `Cc1ccc(C2(CN3CCN(Cc4cncn4C)CC3)CC2)cc1` stands 73.2%. With `FC(F)(F)c1cc(C2CCNCC2)nc(-c2ccsc2)n1`, the INHIBITION amounted to 89.2%.

As to `COc1ccc2c(c1)C1(CCNCC1)CC2NC1CC1` (stereo unspecified), the INHIBITION was 0.674%. Take `CN1CCN(Cc2ccccc2CNC(=O)c2cc(Br)ccc2F)CC1`: the INHIBITION was 77.5%.

On to `CC[C@H](C)[C@@H](CO)NC(C)Cc1ccc(Cl)cc1` (stereo partly specified), for which the INHIBITION stood at 18.9%. Regarding `c1ccc(N2CCC3(COCCN(Cc4cccs4)C3)C2)nc1` (stereo unspecified), the INHIBITION is on record as 37.5%.

Take `O=C(NCc1ccccn1)[C@@H]1COC[C@H]2CNC[C@H]21`: the INHIBITION is on record as -8.97%. Under `O=C1CO[C@@H]2CN(Cc3cccnc3)C[C@H]2N1Cc1ccncc1` stands -6.5%; under `CCN1CCC2(CC1)CC(NCc1cccc(C)n1)c1ccccc1O2` (stereo unspecified), 91.3%; under `Cc1nc2c(c(NCc3nc4ccccc4s3)n1)CCNCC2`, 71.3%.

For the compound `COc1ccccc1C1(CNCc2cccc(O)c2)CCOCC1`, the INHIBITION amounted to 82.8%. To `CN1CCN(Cc2ccccc2Oc2nccc3occc23)CC1` belongs 77.4%. To `c1ccc2c(c1)C(NC1CCCC1)CC21CCNCC1` (stereo unspecified) belongs 75.7%; to `CC(=O)c1cn(CC(=O)N2CCC3(CC2)OCCO3)c2ccccc12`, -61.4%; to `CC(C)CN1C[C@@H]2C[C@H](C(=O)Nc3cccnc3)[C@H](C1)O2`, -48.5%. As to `CC(C)c1nn(C)c(Cl)c1CNCC(O)c1cccc(F)c1` (stereo unspecified), the INHIBITION is reported as 82.4%.

For the compound `Cc1cccnc1N1CC2(CCN(Cc3cnn(C)c3)C2)C1`, the INHIBITION came to 23.4%. Under `CC(C)(C)c1cc(=O)[nH]c(C2(N)CCCCC2)n1` stands -114%; under `COc1ccc(NC(=O)CCN2CC=C(c3cnn(C)c3)CC2)cc1Cl`, 67.2%; under `O=C(Nc1ccccc1)[C@H]1C[C@H]2CN(Cc3cccnc3)C[C@@H]1O2`, -15%.

Turning to `COc1cccc(Cn2cc(C3=CCN(CCO)CC3)cn2)c1`, the INHIBITION is recorded as 54.2%. As for `CCN(C)C[C@@H]1CN(S(=O)(=O)c2cccc(Cl)c2)C[C@@H]1CO`, the INHIBITION stood at 75.3%.

In the case of `NCC(c1cccnc1)N1CCOCC1` (stereo unspecified), the INHIBITION is listed as -122%. With `O=C(c1ccco1)N1CCN2C[C@H](OCc3cccnc3)C[C@H]2C1`, the INHIBITION is given as -180%. On to `Cc1nnc(NC(=O)CN2CCCC(c3ccn[nH]3)C2)s1` (stereo unspecified), for which the INHIBITION is listed as 85.8%. Consider `CC(Cc1ccc(Cl)cc1)N(C)C(=O)NCCS(C)(=O)=O` (stereo unspecified), for which the INHIBITION is on record as -65.7%.

Consider `NCC1(c2cccc(Br)c2)CCOCC1`, for which the INHIBITION is listed as 79.5%. For `Clc1ccccc1CNC(Cn1cncn1)c1ccccc1` (stereo unspecified), the INHIBITION is given as -8.41%. Regarding `CCOc1cccc(CN2CCCC(Nc3ccc(F)cc3)C2)c1O` (stereo unspecified), the INHIBITION stood at 86.3%.

In the case of `O=S1(=O)NCC2(CCN(Cc3ccc(Cl)s3)C2)Oc2ncccc21` (stereo unspecified), the INHIBITION is given as -56.7%. Under `CC(C)N1CCOCC2(CN(Cc3ccccn3)CCO2)C1` (stereo unspecified) stands -62.4%.

In the case of `CCC(=O)NCC(=O)NCC1(c2c(F)cccc2F)CCCC1`, the INHIBITION was 73.7%. For `c1cncc(N2CCCC3(CCN(CCN4CCCC4)CC3)C2)c1`, the INHIBITION is given as 92%. Regarding `O=C(c1ccccc1)N1CCO[C@@H]2CNC[C@@H]21`, the INHIBITION was -70.7%. To `CCOc1ccc(CNCC(O)c2ccccc2)cc1Cl` (stereo unspecified) belongs 89.4%; to `CCN(CCN(C)C)c1nc(CCN)nc2sc(C)c(C)c12`, 89.8%; to `Cc1noc(C)c1CN1CCO[C@H]2CN(Cc3cncn3C)C[C@H]21`, -42.6%. To `c1cc(COC[C@]23COC[C@H]2CN(Cc2ccsc2)C3)ccn1` belongs 41.6%; to `CCc1[nH]c(C2(N)CCCCC2)nc(=O)c1C`, -30.6%. As for `c1ccc(CN2CCCC3(CCN(Cc4cccs4)C3)C2)nc1` (stereo unspecified), the INHIBITION is reported as 73.8%. To `Cc1cccc(CN2CC[C@@H]3[C@@H]2CCN3Cc2cccs2)n1` belongs 29.9%. With `CCCc1nnc2sc(C3CCN(CC)CC3)nn12`, the INHIBITION is -55.6%. Consider `CCC(C)N1CCC(Oc2ccc(C(=O)NCCN(C)C)cc2Cl)CC1` (stereo unspecified), for which the INHIBITION came to 79.7%.

For the compound `Cc1[nH]c2c(F)cccc2c1CC(=O)N1CCN(C2CCSCC2)CC1`, the INHIBITION was -8.93%. For the compound `CN1CCN(S(C)(=O)=O)Cc2cccnc21`, the INHIBITION is listed as -87.7%.

On to `CC(C)Nc1cc(-c2c[nH]nc2C2CCN(C(=O)C3CCC3)C2)ccn1` (stereo unspecified), for which the INHIBITION was found to be 83.7%. With `CN1CCN(c2ccc(CO)cc2F)CC1`, the INHIBITION was -62.7%.

For the compound `CCCc1nc(CNC(C)Cn2cccn2)cs1` (stereo unspecified), the INHIBITION is listed as -91.5%.

On to `Cc1nn(-c2ccccn2)c2c1C(c1cnn(C)c1)SCC(=O)N2` (stereo unspecified), for which the INHIBITION was -90.8%. `CC1CN(CC2CCCC2)CCN1c1ccc2nncn2n1` (stereo unspecified): the INHIBITION is recorded as 70.4%. Under `Cc1cc(Oc2ccc(NC(=O)C3CC3)cc2)cc(C2CCNCC2)n1` stands 87.8%; under `c1cnnc(N2CCCC2CNCc2nc(-c3cccs3)no2)c1` (stereo unspecified), 72.2%; under `CCn1ccnc1CN1CCCC(CO)(Cc2cccc(Cl)c2)C1` (stereo unspecified), 76.8%. To `O=C(Cc1cccnc1)N1CCC2(CC1)CCN(C1CCOC1)C2` (stereo unspecified) belongs -58.9%; to `CC(C)NC(=O)C1CCC2(CCNCC2)C1` (stereo unspecified), -81.9%; to `CCOCCCNC(=O)c1cn(C(C)(C)C)c2ncccc12`, -151%.

The values are drawn from ChEMBL document CHEMBL4513216, “Probing the Open Global Health Chemical Diversity Library for Multistage-Active Starting Points for Next-Generation Antimalarials” (ACS Infect Dis, 2020).
